The panel holds about 83,000 compounds, 20% with a hit somewhere; the sample as a whole holds those more often.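 Activity criterion: percent growth below 10, measured after cells in 96-well plates were exposed to a single compound concentration for 48 hours.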 The source made the active and inactive calls.

The assay has as its system UACC-62 melanoma. Kind of assay: NCI-60 one-dose screen, 48 h (100 = growth as untreated, 0 = no growth, -100 = all killed). To be noted: 10 µM unless noted. The method, then:
Growth inhibition of the UACC-62 human tumor cell line is measured as a screen for anti-cancer activity. Cells are grown in 96 well plates and exposed to the test compound for 48 hours. Compounds are tested at a single concentration, which is 10^-5 M for most compounds. The reported endpoint is percent growth (GI% or GIPRCNT), where numbers from 0 - 100% represent growth inhibition, and numbers from -100% - 0 represent cell death. For example, a value of 40 represents 60% growth inhibition. A value of 0 means no net growth occurred over the course of the experiment. A value of -40 indicates 40% of cells at the beginning of the experiment died by the end of the experiment. A value of -100 means all cells are dead at the end of the experiment.
NCI-60 Human Tumor Cell Lines Screen was performed using the standard one-dose NCI protocol, which is described in more detail at https://dtp.cancer.gov/discovery_development/nci-60/default.htm.
Compounds with GIPRCNT values below 10 were considered active. Activity score was based on GIPRCNT using the following formula: […]
Score is 0 for GIPRCNT values of 100 or above, 50 for GIPRCNT values of 0, and 100 for GIPRCNT values of -100.
With `O=C(/C=C/C12c3ccccc3C(c3ccccc31)C1C(=O)NC(=O)C12)c1ccc(Cl)cc1` (stereo not given), the growth is -18.3% (active).
To `CN(C)CCC(O)(Cc1ccccc1)c1ccccc1` (stereo not given) belongs 117% (inactive).
To `CCN(CC)c1ccc(Nc2ccc(CC(=O)c3ccccc3)cc2)cc1` belongs 78.5% (inactive); to `CN1CCC(=C2c3ccccc3C=Cc3ccccc32)CC1`, 82.5% (inactive); to `CCCCCCCCc1cc[n+](CC(=O)c2ccc(Br)cc2)cc1`, -32.9% (active).
Take `COc1cc2c(c(OC)c1OC)C(=O)/C(=C/c1cc(C)c(O)c(C)c1)S2`: the growth was 50.8% (inactive).
Take `O[C@H]1CO[C@H]2[C@@H]1OC[C@@H]2Oc1ccc(Nc2nc(Nc3ccc(F)c(Cl)c3)ncc2F)cc1Cl`: the growth was 89.4% (inactive).
As for `CCCCCCCCCCCCCCCCCC1=NCCN1C(=O)OCCO`, the growth is 59.6% (inactive).
To `O=C(NCc1cccnc1)c1cc(-c2csc3c(=O)cc(N4CCOCC4)oc23)cc2c1OCCO2` belongs 12.2% (inactive).
As for `Cc1cccc(-c2cc(O)c(C(=O)N3CCOCC3)s2)c1`, the figure is 34.5% (inactive); as for `C=C1C(=O)O[C@H]2[C@H]1CC/C(COC(=O)/C=C\C(=O)NCc1ccc(Cn3c(=O)sn(-c4ccc(OC)cc4)c3=O)cc1)=C\CC[C@@]1(C)O[C@@H]21`, -99.6% (active).
As for `Nc1c(-c2nc3ccccc3c(=O)[nH]2)nnn1-c1ccc(Cl)cc1`, the figure is 99.1% (inactive).
For the molecule `O=C(Oc1ccc([N+](=O)[O-])cc1)c1ccc(CBr)cc1`, the growth was 82.2% (inactive).
On to `O=C1/C(=C/c2ccc([N+](=O)[O-])cc2)COc2ccc(O)c(O)c21`, for which the growth was -19.2% (active).
For `CC(C)CCC[C@@H](C)[C@H]1CCC2C3=CCn4c(=O)ccc(=O)n4C3CC[C@@]21C` (stereo not given in full), the growth is -97.5% (active).
As for `Cc1nc2ccc(C(=O)NCc3cc(C(=O)O)c(C)o3)cc2nc1C`, the figure is 94.8% (inactive); as for `C[C@]12CCC(=O)C[C@H]1CC[C@@H]1[C@@H]2CC[C@@]2(C)[C@H]1CC[C@]2(O)C(=O)CO`, 102% (inactive).
Take `Cc1nc(Nc2ccc(NC(=S)Nc3ccccc3)cc2)nc2nc(Nc3cccc(Cl)c3)[nH]c(=O)c12`: the growth was 102% (inactive).
As for `COc1ccccc1NC(=O)Nc1ccc(-c2nc3ccccc3o2)cc1`, the figure is 98.7% (inactive); as for `O=S(=O)(Cc1ccccc1)c1nc2ccccc2s1`, 71.1% (inactive); as for `CC(=O)C(C(C)=O)c1nc2sc3cc(Cl)ccc3n2c(=N)c1C#N`, 61.6% (inactive).
Take `CCCCCOC(=O)c1cccc(NC(=O)CN(CC)CC)c1`: the growth is 103% (inactive).
To `Cc1nc(Nc2ccc(NC(=S)Nc3ccccc3)cc2)nc2nc(SCc3ccccc3)[nH]c(=O)c12` belongs 81.7% (inactive); to `NC(=O)c1c(NC(=O)c2ccc(C(F)(F)F)cc2Cl)sc2c1CCC(=O)C2`, -74.7% (active); to `COc1ccc(-n2nnc(C(=O)NCCc3c[nH]c4ccc(F)cc34)c2C)cc1`, 98.4% (inactive).
As for `N#C/C(=C\c1ccc(Br)cc1)n1nnc2ccccc21`, the figure is 14% (inactive).
As for `O=c1[nH]c(=O)n(C2CC(O)C(CO)O2)cc1CO` (stereo not given), the figure is 79.2% (inactive).
With `O=C(NCCOCCOCCNc1cccc2c1C(=O)N(C1CCCNC1=O)C2=O)c1cc2c(o1)C(=O)c1ccccc1C2=O` (stereo not given), the growth was -81.7% (active).
As for `CCCCCCNCc1cc(C(C)(C)C)cc(CNCCCCCC)c1O`, the figure is -85.3% (active).
To `Cc1ccc(NSc2ccccc2[N+](=O)[O-])cc1` belongs 28.6% (inactive).
To `CCN(CC)CC(=O)Nc1cccc(C(=O)OC(C)C)c1` belongs 102% (inactive).
Regarding `CCNCCNc1cc(-c2ccc(C(F)(F)F)cc2)c(C#N)c2nc3cc(Cl)c(Cl)cc3n12`, the growth is -63.3% (active).
As for `COc1ccc(/C(C)=C(\c2ccc(Cl)cc2)c2ccc(OCCN(C)C)cc2)cc1F`, the figure is 42.3% (inactive); as for `CC(C)OCCCNCC(=O)Nc1ccc(S(=O)(=O)c2ccc(NC(=O)CNCCCOC(C)C)cc2)cc1`, 107% (inactive).
Take `COc1ccc(-c2cn(-c3cccc(C(=O)/C=C/c4cc(OC)c(OC)c(OC)c4)c3)c(=O)[nH]2)cc1`: the growth is -42.8% (active).
Regarding `CC(=[N-])N1CCC[C@@H](Nc2c3ccccc3nc3ccccc23)C1.[Cl][Pt].[NH-]CCC[NH-]`, the growth is -63.3% (active).
As for `Fc1ccc(Nc2nc3nonc3nc2Nc2ccc(F)cc2)cc1`, the figure is 3.98% (active).
Regarding `CCCCN(CCCC)CCCn1c(=O)c2sc3ncccc3c2n2nnc(-c3ccccc3)c12`, the growth is 90.8% (inactive).
As for `C=C(C)C1CCC(=C)C2CCC3(C)OC12/C=C(/COC(C)=O)CCC3O` (stereo not given), the figure is 94.2% (inactive); as for `CCCCCCN(CCCCCC)CC(O)c1cccc2ccc(Cl)cc12` (stereo not given), 51.4% (inactive).

These data come from PubChem BioAssay (NCI).
